PubChem BioAssay (EPA / NIEHS)
Several values for one entry are separate records, joined by “and”; a condition that tells them apart may be missing. Identical values can stand only once. Records with an inconclusive call do not appear. Some compounds were tested as several samples or in several runs, with calls that do not always agree. Activity calls are given as the source filed them. Rule for the calls, unless noted: active = hit-call score of the fitted dose curve at least 0.9, where 1 is the maximum; inactive = score below 0.9.

What was measured:
[1] = molecular target: Nuclear respiratory factor 1 (Homo sapiens) (UniProt Q16656); assay: ATG_NRF1_CIS: Attagene CIS-FACTORIAL HepG2 Assay for human Nuclear Respiratory Factor 1 (NRF1) Orphan Gene (AID 2282987); conditions: HepG2 NRF1 cis-element reporter, Attagene multiplex; actives raise or lower the signal
Outline: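 Endogenous NRF1-driven reporter transcription in transfected HepG2 cells after 24 h treatment. Readout: RT-PCR products, 6-FAM labelled and resolved by capillary electrophoresis; changes fitted both directions relative to DMSO.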

[2] = ATG_NFI_CIS: Attagene CIS-FACTORIAL HepG2 Assay for human Nuclear Factor I (NFI) (AID 2282989); conditions: HepG2 cis-regulatory reporter, NFI response element transcription; actives raise or lower the signal
Outline: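 Multiplexed cis-reporter system in human HepG2 cells reports native TF activity as reporter mRNA induction 24 h post-dose. Fragments labelled with 6-FAM, HpaI-digested and resolved by capillary electrophoresis; activity fitted both directions versus DMSO.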

[3] = molecular target: Myc proto-oncogene protein (Homo sapiens) (UniProt P01106); assay: ATG_Myc_CIS: Attagene CIS-FACTORIAL HepG2 Assay for human Myelocytomatosis (Myc) Proto-Oncogene Transcription Factor (AID 2282990); conditions: HepG2, Attagene cis-reporter transcription factor activity; actives raise or lower the signal
Outline: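 HepG2, transient MRTU transfection (cis promoters, endogenous TFs); 24 h dosing; TriZol RNA → oligo(dT) RT → PCR → 6-FAM primer extension → HpaI cut → CE. Bidirectional fit vs DMSO.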

[4] = ATG_NF_kB_CIS: Attagene CIS-FACTORIAL HepG2 Assay for human Nuclear Factor Kappa B (NF-kB) (AID 2282991); conditions: HepG2 Attagene cis-factorial NF-kB reporter mRNA; actives raise or lower the signal
Outline: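 Readout is reporter transcript level, gain or loss versus DMSO, measured 24 h post-dose via RT-PCR, fluorescent labelling and capillary electrophoresis. Human HepG2 liver cells carried transiently transfected CIS reporter constructs reflecting endogenous factors.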

[5] = ATG_NRF2_ARE_CIS: Attagene CIS-FACTORIAL HepG2 Assay for human Nuclear Factor Erythroid 2 Related Factor 2 (NFR2) response to Antioxidant Response Elements (ARE) (AID 2282992); conditions: HepG2 Attagene ARE/NRF2 reporter, transcription factor activity; actives raise or lower the signal
Outline: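 Endogenous transcription factor activity read out as reporter transcript levels (RT-PCR plus capillary electrophoresis, fluorescence) in transiently transfected HepG2 cells. Measured at 24 h after dosing; gain or loss of signal fitted versus DMSO.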

[6] = ATG_Oct_MLP_CIS: Attagene CIS-FACTORIAL HepG2 Assay for human Octamer-Binding Transcription Factor (Oct) (AID 2282993); conditions: HepG2 Attagene cis-factorial Oct reporter, mRNA; actives raise or lower the signal
Outline: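 After 24 h compound exposure, transfected HepG2 cells were lysed for total RNA; reporter-specific cDNA was PCR-amplified, fluorescently labelled and sized by capillary electrophoresis. Bidirectional curve fitting used DMSO as baseline.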

[7] = BSK_3C_TissueFactor: BioMAP Diversity Plus: 3C Assay for Tissue Factor Biomarker Activity (AID 2282997); conditions: BioMAP 3C HUVEC, tissue factor biomarker readout; actives raise or lower the signal
Outline: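 In this endothelial system, HUVEC are treated for 24 h and Tissue Factor is assessed by ELISA, normalised to DMSO.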

[8] = BSK_3C_uPAR: BioMAP Diversity Plus: 3C Assay for Urokinase-type plasminogen activator receptor (uPAR) Biomarker Activity (AID 2282998); conditions: BioMAP 3C HUVEC, uPAR biomarker ELISA; actives raise or lower the signal
Outline: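 Values derive from bidirectional curve fitting relative to DMSO, which served as baseline of activity. uPAR was measured by ELISA in human umbilical vein endothelial primary cultures 24 h after compound addition.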

[9] = BSK_3C_VCAM1: BioMAP Diversity Plus: 3C Assay for Vascular cell adhesion molecule 1 (VCAM1) Biomarker Activity (AID 2282999); conditions: BioMAP 3C HUVEC, VCAM1 ELISA, cytokine-stimulated; actives raise or lower the signal
Outline: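 Activity fitted in both directions relative to DMSO, with ELISA measurement of the surface marker on primary HUVEC (3C) at 24 h post-treatment; parallel SRB staining (0.1% SRB, TCA-fixed, 560 nm) flagged overt cytotoxicity.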

[10] = BSK_4H_Eotaxin3: BioMAP Diversity Plus: 4H Assay for Eotaxin 3 Biomarker Activity (AID 2283000); conditions: primary human endothelial cells (HUVEC); actives raise or lower the signal
Outline: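 ELISA quantitation of CCL26 (Eotaxin-3) protein from chemically dosed human vascular endothelial cells at 24 h; increases and decreases both scored relative to DMSO-treated baseline.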

[11] = read-out: Intercellular Adhesion Molecule 1 (ICAM1), ICAM1 (gene 3383); assay: BSK_3C_ICAM1: BioMAP Diversity Plus: 3C Assay for Intercellular Adhesion Molecule 1 (ICAM1) Biomarker Activity (AID 2283003); conditions: primary human endothelial cells (HUVEC); actives raise or lower the signal
Outline: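 Using DMSO as baseline, bidirectional curve fitting was applied to ICAM-1 ELISA signals from HUVEC in the 3C system, measured 24 h after compound addition.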

[12] = molecular target: Retinoic acid receptor alpha (Homo sapiens) (UniProt P10276); assay: ATG_RARa_TRANS: Attagene TRANS-FACTORIAL HepG2 Assay for human Retinoic Acid Receptor alpha (RARa) (AID 2283005; active = hit-call score of the fitted dose curve at least 0.9, where 1 is the maximum)
Outline: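 Reporter transcripts, measured by RT-PCR with fluorescent labeling and capillary electrophoresis after 24 h dosing, reflect activity of an exogenous human RARa–GAL4 fusion in transiently transfected HepG2. Fitted for increase relative to DMSO.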

[13] = BSK_3C_Proliferation: Cell Proliferation Assessment in the BioMAP Diversity Plus: 3C Assay (AID 2283006); conditions: primary human endothelial cells (HUVEC);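 for AC50: potency may reflect either rise or fall in cell number versus DMSO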
Outline: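 Measured here: sulforhodamine B (0.1%) staining of TCA-fixed sub-confluent umbilical vein endothelial cultures 48 h post-dosing, absorbance 560 nm. DMSO served as negative control and baseline; both signal gain and loss were modelled.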

[14] = molecular target: Peroxisome proliferator-activated receptor gamma (Homo sapiens) (UniProt P37231); assay: ATG_PPARg_TRANS: Attagene TRANS-FACTORIAL HepG2 Assay for human Peroxisome Proliferator-activated Receptor-gamma (PPARg) (AID 2283007; active = hit-call score of the fitted dose curve at least 0.9, where 1 is the maximum)
Outline: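 After 24 h of chemical exposure, transfected HepG2 cells carrying PPARγ-Gal4 chimera reporter constructs are lysed for RNA. Reporter transcripts are measured by RT-PCR and capillary electrophoresis with fluorescent labelling, and gain of signal is fitted versus DMSO.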

[15] = molecular target: Nuclear receptor subfamily 1 group I member 2 (Homo sapiens) (UniProt O75469); assay: ATG_PXR_TRANS: Attagene TRANS-FACTORIAL HepG2 Assay for human Pregnane X Receptor (PXR) (AID 2283008; active = hit-call score of the fitted dose curve at least 0.9, where 1 is the maximum)
Outline: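 Transactivation by exogenous PXR–GAL4 fusion measured as reporter transcript induction after 24 h compound treatment of transfected human HepG2 cells. Read-out via RT-PCR and capillary electrophoresis of labelled fragments, fitted upward relative to DMSO.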

[16] = molecular target: human Retinoic Acid Receptor gamma (RARg), RARG (gene 5916) (UniProt P13631); assay: ATG_RARg_TRANS: Attagene TRANS-FACTORIAL HepG2 Assay for human Retinoic Acid Receptor gamma (RARg) (AID 2283009; active = hit-call score of the fitted dose curve at least 0.9, where 1 is the maximum)
Outline: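 Gain-of-signal relative to DMSO is reported from fluorescent capillary electrophoresis of RT-PCR reporter products. These came from HepG2 cells expressing transfected RARg-GAL4 chimeras with UAS reporters, harvested 24 h after dosing.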

[17] = molecular target: human RAR-related Orphan Receptor beta (RORb), RORB (gene 6096) (UniProt Q92753); assay: ATG_RORb_TRANS: Attagene TRANS-FACTORIAL HepG2 Assay for human RAR-related Orphan Receptor beta (RORb) (AID 2283010; active = hit-call score of the fitted dose curve at least 0.9, where 1 is the maximum)
Outline: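 Multiplexed transcription-factor reporter assay: HepG2 cells transiently carrying NR-Gal4/GAL4-UAS constructs, 24 h treatment, mRNA quantified by RT-PCR plus capillary electrophoresis fluorescence; activity scored as induction over DMSO.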

[18] = molecular target: human RAR-related Orphan Receptor gamma (RORg), RORC (gene 6097) (UniProt P51449); assay: ATG_RORg_TRANS: Attagene TRANS-FACTORIAL HepG2 Assay for human RAR-related Orphan Receptor gamma (RORg) (AID 2283011; active = hit-call score of the fitted dose curve at least 0.9, where 1 is the maximum)
Outline: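 Chimeric RORg-Gal4 transactivation in transfected HepG2; 24 h exposure; RT-PCR/capillary electrophoresis readout of reporter mRNA, DMSO baseline.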

[19] = molecular target: Cellular tumor antigen p53 (Homo sapiens) (UniProt P04637); assay: ATG_p53_CIS: Attagene CIS-FACTORIAL HepG2 Assay for human p53 Transcription Factor (AID 2282994); conditions: HepG2 p53 cis-element reporter, Attagene mRNA; actives raise or lower the signal
Outline: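 Endogenous p53 activity read in transiently transfected HepG2 from a cis-element-driven reporter transcript after 24 h exposure. RNA reverse-transcribed, PCR-amplified, fluorescently labelled and sized by capillary electrophoresis; gain or loss fitted against DMSO baseline.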

[20] = molecular target: human Retinoic Acid Receptor beta (RARb), RARB (gene 5915) (UniProt P10826); assay: ATG_RARb_TRANS: Attagene TRANS-FACTORIAL HepG2 Assay for human Retinoic Acid Receptor beta (AID 2283004; active = hit-call score of the fitted dose curve at least 0.9, where 1 is the maximum)
Outline: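 Fluorescent capillary-electrophoresis detection of GAL4-UAS reporter mRNA defines the endpoint, with induction over DMSO-treated wells scored as activity. Transiently transfected human hepatoma HepG2 cells expressing exogenous NR–Gal4 proteins are exposed to test chemicals for 24 h.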

Measured: AC50

Chain of human Retinoic Acid Receptor beta (RARb), RARB (gene 5915) (P10826 whole entry, looked up, the tested form may be a part): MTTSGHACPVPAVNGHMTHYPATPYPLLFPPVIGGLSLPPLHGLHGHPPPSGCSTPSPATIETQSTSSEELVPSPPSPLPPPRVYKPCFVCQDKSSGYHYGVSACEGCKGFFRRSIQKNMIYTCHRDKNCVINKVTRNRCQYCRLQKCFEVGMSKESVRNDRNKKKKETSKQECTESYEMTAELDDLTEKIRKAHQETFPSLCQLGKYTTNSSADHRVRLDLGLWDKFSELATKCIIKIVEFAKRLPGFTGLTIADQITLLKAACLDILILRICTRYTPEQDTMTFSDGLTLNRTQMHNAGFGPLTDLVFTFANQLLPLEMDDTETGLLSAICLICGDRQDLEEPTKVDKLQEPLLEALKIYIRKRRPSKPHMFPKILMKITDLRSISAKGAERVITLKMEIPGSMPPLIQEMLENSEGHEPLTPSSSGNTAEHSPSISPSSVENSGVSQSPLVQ
Chain of Peroxisome proliferator-activated receptor gamma (Homo sapiens) (P37231 whole entry, looked up, the tested form may be a part): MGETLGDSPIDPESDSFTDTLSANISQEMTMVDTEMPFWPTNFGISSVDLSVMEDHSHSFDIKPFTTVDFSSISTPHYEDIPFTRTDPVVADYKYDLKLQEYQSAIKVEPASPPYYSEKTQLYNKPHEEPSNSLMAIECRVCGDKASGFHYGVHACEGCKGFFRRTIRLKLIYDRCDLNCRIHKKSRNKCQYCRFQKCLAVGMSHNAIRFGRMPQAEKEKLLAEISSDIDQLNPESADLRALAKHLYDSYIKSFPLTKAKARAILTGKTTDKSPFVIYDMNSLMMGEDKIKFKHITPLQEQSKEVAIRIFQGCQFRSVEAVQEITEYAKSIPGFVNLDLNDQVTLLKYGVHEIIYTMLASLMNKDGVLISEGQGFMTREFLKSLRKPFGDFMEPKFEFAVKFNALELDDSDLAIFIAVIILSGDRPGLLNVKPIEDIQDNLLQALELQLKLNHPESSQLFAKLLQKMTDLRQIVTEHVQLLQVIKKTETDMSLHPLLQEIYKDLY
Chain of Nuclear respiratory factor 1 (Homo sapiens) (Q16656 whole entry, looked up): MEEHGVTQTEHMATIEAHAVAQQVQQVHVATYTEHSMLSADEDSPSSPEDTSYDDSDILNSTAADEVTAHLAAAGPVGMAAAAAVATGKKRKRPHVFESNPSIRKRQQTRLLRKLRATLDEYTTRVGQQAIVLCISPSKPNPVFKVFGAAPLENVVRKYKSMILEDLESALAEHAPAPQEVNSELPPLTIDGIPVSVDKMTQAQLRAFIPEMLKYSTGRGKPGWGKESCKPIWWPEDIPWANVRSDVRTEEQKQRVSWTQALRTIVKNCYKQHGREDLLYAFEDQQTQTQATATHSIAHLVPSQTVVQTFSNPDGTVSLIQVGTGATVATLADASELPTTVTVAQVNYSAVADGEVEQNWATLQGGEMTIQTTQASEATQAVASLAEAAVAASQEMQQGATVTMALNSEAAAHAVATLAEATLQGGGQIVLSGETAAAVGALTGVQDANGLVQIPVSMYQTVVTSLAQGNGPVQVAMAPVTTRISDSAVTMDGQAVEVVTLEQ
Chain of Myc proto-oncogene protein (Homo sapiens) (P01106 whole entry, looked up): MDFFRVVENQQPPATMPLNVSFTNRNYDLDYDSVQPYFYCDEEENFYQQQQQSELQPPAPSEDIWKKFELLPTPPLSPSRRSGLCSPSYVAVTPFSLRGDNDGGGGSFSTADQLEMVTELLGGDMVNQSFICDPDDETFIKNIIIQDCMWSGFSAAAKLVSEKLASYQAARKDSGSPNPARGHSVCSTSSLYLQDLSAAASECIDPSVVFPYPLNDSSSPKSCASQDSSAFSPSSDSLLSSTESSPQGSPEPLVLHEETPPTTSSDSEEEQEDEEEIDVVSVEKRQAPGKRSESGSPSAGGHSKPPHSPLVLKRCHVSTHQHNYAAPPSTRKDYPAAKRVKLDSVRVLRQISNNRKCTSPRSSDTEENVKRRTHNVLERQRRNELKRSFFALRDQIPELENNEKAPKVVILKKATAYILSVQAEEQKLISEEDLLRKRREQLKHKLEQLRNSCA
Chain of human Retinoic Acid Receptor gamma (RARg), RARG (gene 5916) (P13631 whole entry, looked up, the tested form may be a part): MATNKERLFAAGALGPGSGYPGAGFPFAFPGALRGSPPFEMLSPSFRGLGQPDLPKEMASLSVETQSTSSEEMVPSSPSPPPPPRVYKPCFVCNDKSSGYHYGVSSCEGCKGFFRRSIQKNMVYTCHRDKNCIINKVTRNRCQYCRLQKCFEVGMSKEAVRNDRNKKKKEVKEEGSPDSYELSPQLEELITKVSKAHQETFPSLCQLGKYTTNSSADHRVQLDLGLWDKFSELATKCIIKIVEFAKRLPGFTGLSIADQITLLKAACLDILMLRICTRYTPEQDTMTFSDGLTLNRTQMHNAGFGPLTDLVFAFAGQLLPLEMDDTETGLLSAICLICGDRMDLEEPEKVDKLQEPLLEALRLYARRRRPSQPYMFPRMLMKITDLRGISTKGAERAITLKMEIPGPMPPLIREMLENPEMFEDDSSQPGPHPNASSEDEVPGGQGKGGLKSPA
Chain of human RAR-related Orphan Receptor gamma (RORg), RORC (gene 6097) (P51449 whole entry, looked up, the tested form may be a part): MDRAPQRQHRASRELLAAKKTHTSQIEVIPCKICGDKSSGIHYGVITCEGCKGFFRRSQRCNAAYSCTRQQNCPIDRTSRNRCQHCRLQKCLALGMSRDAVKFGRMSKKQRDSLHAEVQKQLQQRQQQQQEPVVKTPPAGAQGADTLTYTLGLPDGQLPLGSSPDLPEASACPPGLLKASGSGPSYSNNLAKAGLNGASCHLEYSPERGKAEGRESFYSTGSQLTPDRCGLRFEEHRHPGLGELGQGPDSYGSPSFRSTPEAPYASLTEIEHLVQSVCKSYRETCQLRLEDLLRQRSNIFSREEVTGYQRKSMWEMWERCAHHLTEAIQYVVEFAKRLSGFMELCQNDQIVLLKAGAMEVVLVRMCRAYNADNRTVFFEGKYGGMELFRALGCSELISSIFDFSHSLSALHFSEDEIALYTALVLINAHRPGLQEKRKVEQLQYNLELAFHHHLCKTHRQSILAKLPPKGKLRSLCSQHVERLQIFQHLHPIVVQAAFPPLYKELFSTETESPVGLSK
Chain of Nuclear receptor subfamily 1 group I member 2 (Homo sapiens) (O75469 whole entry, looked up, the tested form may be a part): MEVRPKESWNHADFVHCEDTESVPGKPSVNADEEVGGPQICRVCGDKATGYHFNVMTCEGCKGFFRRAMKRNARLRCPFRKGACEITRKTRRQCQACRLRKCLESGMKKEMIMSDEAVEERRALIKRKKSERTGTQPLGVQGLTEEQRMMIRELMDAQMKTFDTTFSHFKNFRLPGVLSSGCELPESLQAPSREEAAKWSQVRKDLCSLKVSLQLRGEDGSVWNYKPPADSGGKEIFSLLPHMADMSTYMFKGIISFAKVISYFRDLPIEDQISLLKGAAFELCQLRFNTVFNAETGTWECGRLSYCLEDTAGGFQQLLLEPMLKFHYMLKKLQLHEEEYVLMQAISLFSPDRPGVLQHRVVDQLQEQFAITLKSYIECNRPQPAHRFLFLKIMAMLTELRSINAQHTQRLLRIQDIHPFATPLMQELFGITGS
Chain of human RAR-related Orphan Receptor beta (RORb), RORB (gene 6096) (Q92753 whole entry, looked up, the tested form may be a part): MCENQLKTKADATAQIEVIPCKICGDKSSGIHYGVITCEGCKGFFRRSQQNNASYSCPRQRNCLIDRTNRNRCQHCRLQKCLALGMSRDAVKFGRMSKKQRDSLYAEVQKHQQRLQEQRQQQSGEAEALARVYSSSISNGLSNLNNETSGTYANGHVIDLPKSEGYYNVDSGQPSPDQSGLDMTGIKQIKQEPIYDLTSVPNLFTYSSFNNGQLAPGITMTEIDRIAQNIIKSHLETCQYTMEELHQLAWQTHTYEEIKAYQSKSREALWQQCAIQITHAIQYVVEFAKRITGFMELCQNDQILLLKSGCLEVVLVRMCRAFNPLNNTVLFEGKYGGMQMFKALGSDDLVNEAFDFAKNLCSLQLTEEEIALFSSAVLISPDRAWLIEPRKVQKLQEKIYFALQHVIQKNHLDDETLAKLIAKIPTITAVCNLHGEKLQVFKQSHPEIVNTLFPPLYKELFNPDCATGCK
Chain of Retinoic acid receptor alpha (Homo sapiens) (P10276 whole entry, looked up, the tested form may be a part): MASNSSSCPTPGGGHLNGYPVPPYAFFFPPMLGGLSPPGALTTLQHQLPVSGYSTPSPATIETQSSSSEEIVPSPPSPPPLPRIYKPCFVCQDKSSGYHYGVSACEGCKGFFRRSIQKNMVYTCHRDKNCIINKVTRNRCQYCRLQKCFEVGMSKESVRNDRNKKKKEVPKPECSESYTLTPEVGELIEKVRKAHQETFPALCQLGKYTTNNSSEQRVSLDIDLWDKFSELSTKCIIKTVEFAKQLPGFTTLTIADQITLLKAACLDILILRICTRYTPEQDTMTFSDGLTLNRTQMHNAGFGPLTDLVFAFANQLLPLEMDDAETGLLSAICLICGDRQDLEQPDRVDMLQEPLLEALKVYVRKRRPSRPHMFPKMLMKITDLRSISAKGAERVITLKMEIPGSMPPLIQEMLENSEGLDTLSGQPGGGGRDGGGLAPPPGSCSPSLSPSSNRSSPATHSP
Chain of Cellular tumor antigen p53 (Homo sapiens) (P04637 whole entry, looked up): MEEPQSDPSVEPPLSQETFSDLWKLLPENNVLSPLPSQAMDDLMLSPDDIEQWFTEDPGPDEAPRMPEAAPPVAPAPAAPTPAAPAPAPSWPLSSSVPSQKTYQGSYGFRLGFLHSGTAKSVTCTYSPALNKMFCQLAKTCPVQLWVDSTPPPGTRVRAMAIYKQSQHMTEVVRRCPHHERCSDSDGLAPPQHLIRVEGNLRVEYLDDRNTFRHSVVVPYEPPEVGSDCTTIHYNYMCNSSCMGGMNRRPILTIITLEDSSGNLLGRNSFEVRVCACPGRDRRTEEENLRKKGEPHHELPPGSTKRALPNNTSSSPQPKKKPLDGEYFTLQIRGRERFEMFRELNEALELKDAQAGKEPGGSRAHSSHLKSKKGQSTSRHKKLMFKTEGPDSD

CCS(=O)(=O)c1cccnc1S(=O)(=O)NC(=O)Nc1nc(OC)cc(OC)n1
active: [5] 17.6 µM and 19.1 µM
not listed: [19] | [20]
inactive: all other assays above

COC(=O)c1ccccc1S(=O)(=O)NC(=O)Nc1nc(C)nc(OC)n1
active: [5] 31.3 µM | [6] 36 µM
inactive: [1] | [2] | [3] | [5] | [6] | [19] | [7] | [8] | [9] | [10] | [11] | [20] | [12] | [13] | [15] | [16]

[2H]C1([2H])[n+]2ccccc2-c2cccc[n+]2C1([2H])[2H]
active: [2] 50 µM | [3] 13.3 µM | [4] 13.2 µM | [5] 14.8 µM | [13] 31.7 µM
not listed: [12] | [15] | [16] | [17] | [19] | [20]
inactive: all other assays above

N#CN
not listed: [12] | [16] | [17] | [19] | [20]
inactive: all other assays above

CCOc1nc(NC)nc(NC(=O)NS(=O)(=O)c2ccccc2C(=O)OC)n1
not listed: [12] | [15] | [16] | [17] | [18] | [19] | [20]
inactive: all other assays above

COP(=O)(OC)OC=C(Cl)Cl
active: [5] 35.7 µM | [6] 11.5 µM | [13] 17.6 µM
not listed: [12] | [16] | [17] | [18] | [19] | [20]
inactive: all other assays above

CN1CSC(=S)N(C)C1
active: [2] 69.1 µM | [5] 21.7 µM | [6] 24.6 µM | [9] 21.5 µM | [10] 20.9 µM | [13] 26.6 µM
not listed: [12] | [15] | [16] | [19]
inactive: all other assays above

COC(=O)c1ccccc1S(=O)(=O)NC(=O)N(C)c1nc(C)nc(OC)n1
not listed: [12] | [16] | [17] | [18] | [19] | [20]
inactive: all other assays above

O=[N+]([O-])/N=C1\NCCN1Cc1ccc(Cl)nc1
active: [15] 90.7 µM
not listed: [4] | [17] | [18] | [19]
inactive: all other assays above

CCC(C)Nc1c([N+](=O)[O-])cc(C(C)(C)C)cc1[N+](=O)[O-] (centres undefined)
active: [5] 8.79 µM | [6] 15.1 µM | [8] 17.8 µM | [9] 24.8 µM | [13] 34.6 µM | [14] 36.8 µM | [15] 8.2 µM
not listed: [4] | [18] | [19]
inactive: all other assays above

C[C@H]1[C@H](c2ccc(Cl)cc2)SC(=O)N1C(=O)NC1CCCCC1
active: [5] 13.5 µM | [6] 13.7 µM | [8] 13.1 µM | [13] 13.1 µM | [14] 16 µM
not listed: [4] | [17] | [18] | [19]
inactive: all other assays above

CC(C)N(C(=O)COc1nnc(C(F)(F)F)s1)c1ccc(F)cc1
active: [4] 12.6 µM | [5] 20.7 µM | [6] 17.2 µM | [14] 14.3 µM | [15] 10.7 µM
not listed: [12] | [16] | [17] | [18] | [19] | [20]
inactive: all other assays above

CC(C)(C)C(O)/C(=C\c1ccc(Cl)cc1Cl)n1cncn1 (centres undefined)
active: [7] 36.7 µM | [8] 29.4 µM | [9] 25.3 µM | [10] 30.4 µM | [13] 26.3 µM
not listed: [4] | [12] | [17] | [18] | [19]
inactive: all other assays above

CCCN(CCC)c1c([N+](=O)[O-])cc(C(F)(F)F)cc1[N+](=O)[O-]
active: [5] 8.43 µM | [6] 2.29 µM | [10] 33 µM | [13] 29.1 µM | [15] 10.6 µM
not listed: [12] | [16] | [17] | [18] | [19] | [20]
inactive: all other assays above
